Laboratory results from the supplement of paper PMC9433436.
± gives the standard deviation of the averaged measurements. Over roughly 4,100 sequences, “relative kcat/Km (krel) vs genomic leader AAAGAU” has its median near 1.7; the highest 2% begin near 6.5. This excerpt belongs to a sample that is enriched for the highest values.

Biological target: T1, E. coli RNase P holoenzyme (M1 P RNA + rnpA protein) (UniProt P0A7Y8)
T1 sequence: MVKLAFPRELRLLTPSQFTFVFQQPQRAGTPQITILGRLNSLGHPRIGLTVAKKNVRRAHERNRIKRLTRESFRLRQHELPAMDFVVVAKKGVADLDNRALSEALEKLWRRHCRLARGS
Assay: relative kcat/Km (krel) vs genomic leader AAAGAU (relative (reference leader = 1)); higher = faster RNase P cleavage
Experimental: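 HTS-Kin: a pool of ptRNA-Met (21C construct) with all 4096 combinations of 5' leader nucleotides N(-6) to N(-1) was processed in vitro by E. coli RNase P (P RNA + rnpA/C5 protein) under multiple-turnover conditions at 37 C, pH 8, 17.5 mM MgCl2. Residual substrate was Illumina-sequenced at several fractions reacted, and relative kcat/Km (krel) was computed by internal competition kinetics, calibrated to the genomic leader (AAAGAU = 1). The listed hexamer is the varied N(-6)..N(-1) leader (DNA letters), and it sits between a fixed 5' stem-loop flank (GCAUGCACGAAAGUGCGUGCUAUGAA) and the mature tRNA-Met starting GGCUACGUAGCUCAGUUGG. Two technical replicates are averaged.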

[1] = fraction of substrate reacted: ~26-29% (28.66% repeat 1, 26.4% repeat 2)
[2] = fraction of substrate reacted: ~9-10% (9.79% repeat 1, 9.1% repeat 2)
[3] = fraction of substrate reacted: ~13-16% (15.68% repeat 1, 13.17% repeat 2)

| Sequence | relative kcat/Km [1] | relative kcat/Km [2] | relative kcat/Km [3] |
| --- | --- | --- | --- |
| CTAGTA | 1.69 ± 0.87 | 1.32 ± 0.52 | 0.841 ± 0.56 |
| GAAGAT | 1.34 ± 0.35 | 1.93 ± 1.7 | 1.36 ± 0.085 |
| CCTTCA | 1.84 ± 0.056 | 1.71 ± 1.4 | 1.18 ± 0.065 |
| ACCCGC | 4.87 ± 1.5 | 3.03 ± 1.8 | 3.51 ± 0.3 |
| TAAGGT | 3.06 ± 1.8 |  |  |
| CTCCGT | 2.01 ± 1.7 |  | 1.79 ± 1.2 |
| CGTTAT | 8.08 ± 3.4 | 4.04 ± 1 | 5.58 ± 1.3 |
| AGTCGA | 5.59 ± 2 | 2.68 ± 0.35 | 3.65 ± 1.2 |
| ATCCGA | 7.19 ± 2.7 | 4.57 ± 1.7 | 4.95 ± 0.73 |
| CCCTAT | 7.09 ± 3.1 | 3.137 ± 0.006 | 5.47 ± 1.1 |
| CTCTAC | 8.97 ± 3.6 | 4.76 ± 1.6 | 6.63 ± 1.3 |
| CCCAAT | 5.27 ± 1.6 | 2.73 ± 0.86 | 3.48 ± 0.28 |
| TACGAA | 8.44 ± 3.8 | 2.87 ± 0.059 | 5.68 ± 1 |
| ACCAAT | 3.51 ± 0.8 | 2.48 ± 0.88 | 2.51 ± 0.89 |
| ACTGTC | 1.12 ± 0.25 | 1.77 ± 1.3 | 0.935 ± 0.31 |
| ACTGGA |  | 0.346 ± 0.015 |  |
| TGCTAC | 4.62 ± 2.6 | 2.42 ± 1.5 | 2.16 ± 0.89 |
| CACGTA | 3.56 ± 1.4 | 1.91 ± 1.1 | 2.23 ± 0.31 |
| GAAGGT | 1.31 ± 0.065 |  |  |
| TCCTCC | 6.57 ± 2.7 | 3.65 ± 1.8 | 4.58 ± 1.2 |
| AATTAC | 5.32 ± 1.9 | 3.5 ± 1.7 | 3.97 ± 0.31 |
| CCTTAT | 6.48 ± 2.4 | 3.19 ± 0.95 | 4.47 ± 0.36 |
| CTTTAA | 5.72 ± 2 | 3.07 ± 1.6 | 3.8 ± 0.23 |
| AGCGAC | 4.06 ± 1.3 | 3.26 ± 1.9 | 3 ± 1.1 |
| TCCCAT | 8.73 ± 3.7 | 4.48 ± 2.4 | 5.74 ± 1 |
| AGAGAG | 1.16 ± 0.33 |  |  |

| Sequence | relative kcat/Km [1] | relative kcat/Km [2] | relative kcat/Km [3] |
| --- | --- | --- | --- |
| CGCCGC | 4.99 ± 2 | 2.62 ± 0.84 | 3.479 ± 0.016 |
| CTCTCG | 3.31 ± 0.37 | 1.91 ± 1.5 | 1.68 ± 0.37 |
| GATTAA | 5.57 ± 2.6 | 3.21 ± 0.97 | 3.86 ± 0.81 |
| CATTAG | 4.08 ± 1.1 | 2.22 ± 1.2 | 2.26 ± 0.59 |
| ATCGAA | 8.19 ± 3.6 | 3.16 ± 0.35 | 5.71 ± 1.4 |
| TCTCGA | 4.89 ± 2 | 3.05 ± 0.36 | 3.16 ± 0.42 |
| TACACG | 3.55 ± 0.64 | 2.67 ± 2.1 | 2.37 ± 0.74 |
| TCCTTT | 6.89 ± 2.9 | 3.7 ± 1.8 | 4.6 ± 0.8 |
| GTCTCT | 7.16 ± 1.8 | 4.15 ± 1.8 | 5.51 ± 0.37 |
| CACGAT | 3.42 ± 1.1 | 1.78 ± 0.53 | 2.22 ± 0.33 |
| GACTTC | 6.22 ± 3.3 | 3.65 ± 0.53 | 4.38 ± 2.1 |
| GGTAGA | 3.13 ± 1.6 | 2.41 ± 0.65 | 2.19 ± 0.26 |
| GCGTAC | 3.77 ± 1.5 | 2.64 ± 0.68 | 1.98 ± 0.25 |
| GCGGCA |  |  | 0.64 ± 0.26 |
| ACCAAG | 2.7 ± 0.17 |  | 0.763 ± 0.21 |
| CAGGAG | 0.626 ± 0.52 | 0.78 ± 0.77 |  |
| GCCCAG | 3 ± 0.76 | 0.499 ± 0.44 | 0.933 ± 0.79 |
| ACCGGC |  | 1.08 ± 0.83 |  |
| GACAAC | 6.93 ± 3.1 | 3.9 ± 0.94 | 3.84 ± 1.1 |
| GAATAT | 6.29 ± 3.4 | 2.99 ± 0.33 | 4.3 ± 0.79 |
| ACAGTG | 0.981 ± 0.72 |  |  |
| GCGAAT | 2.09 ± 0.45 | 0.964 ± 0.25 | 1.54 ± 0.49 |
| GTGTAC | 3.45 ± 1 | 1.78 ± 0.16 | 2.012 ± 0.0038 |
| AAGTAA | 4.47 ± 1.6 | 2.99 ± 1.7 | 3.36 ± 0.17 |
| TACTGT | 1.19 ± 0.64 | 0.799 ± 0.45 | 1.56 ± 1.4 |
